Measured values as given in the supplement of paper PMC6992640.

Tested on: WHIM30 (cells of a triple-negative basal-like breast cancer xenograft)
Assay: cell viability (% of vehicle); higher = less cytotoxic
Settings: 1 µM; 72 h
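Also: cells dissociated from PDX tumors propagated in female NSG mouse mammary fat pads, vehicle control 0.1% DMSO.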

SMILES | cell viability
Cc1ccc(-n2[nH]c(C)c(NN=C3C=CC=C(c4cccc(C(=O)O)c4)C3=O)c2=O)cc1C [Eltrombopag] | 96.2
Oc1c(Cl)cc(Cl)c2cccnc12 [Chloroxine] | 71.6
CCN(CC)CCCC(C)Nc1ccnc2cc(Cl)ccc12.O=P(O)(O)O.O=P(O)(O)O (stereo unspecified) [Chloroquine diphosphate] | 81.2
COC(=O)NC(C(=O)NC(Cc1ccccc1)C(O)CN(Cc1ccc(-c2ccccn2)cc1)NC(=O)C(NC(=O)OC)C(C)(C)C)C(C)(C)C (stereo unspecified) [Atazanavir] | 84.6
COc1cc2nccc(Oc3ccc(NC(=O)C4(C(=O)Nc5ccc(F)cc5)CC4)cc3)c2cc1OC.O=C(O)CC(O)C(=O)O [Cabozantinib malate (XL184)] | 84.4
O=C(C=Cn1cnc(-c2cc(C(F)(F)F)cc(C(F)(F)F)c2)n1)NNc1cnccn1 | 41.8
Nc1ccn(C2OC(CO)C(O)C2O)c(=O)n1 (stereo unspecified) [Cytarabine] | 80.9
CO[C@H]1/C=C/O[C@@]2(C)Oc3c(C)c(O)c4c(O)c(c(/C=N/N5CCN(C6CCCC6)CC5)c(O)c4c3C2=O)NC(=O)/C(C)=C\C=C\[C@H](C)[C@H](O)[C@@H](C)[C@@H](O)[C@@H](C)[C@H](OC(C)=O)[C@@H]1C [Rifapentine] | 95.8
CS(=O)(=O)O.Cc1c(O)cccc1C(=O)NC(CSc1ccccc1)C(O)CN1CC2CCCCC2CC1C(=O)NC(C)(C)C (stereo unspecified) [Nelfinavir Mesylate] | 81.4
CCN(CC)CCNC(=O)c1c(C)[nH]c(C=C2C(=O)Nc3ccc(F)cc32)c1C.O=C(O)CC(O)C(=O)O [Sunitinib malate] | 69.2
N.N.O=C([O-])C1(C(=O)[O-])CCC1.[Pt+2] [Carboplatin] | 77
CC(NCCCc1cccc(C(F)(F)F)c1)c1cccc2ccccc12.Cl (stereo unspecified) [Cinacalcet HCl] | 81.6
COC(=O)c1ccc2c(c1)NC(=O)C2=C(Nc1ccc(N(C)C(=O)CN2CCN(C)CC2)cc1)c1ccccc1 [Nintedanib (BIBF 1120)] | 51.2
COc1cc(C(=O)NS(=O)(=O)c2ccccc2C)ccc1Cc1cn(C)c2ccc(NC(=O)OC3CCCC3)cc12 [Zafirlukast] | 97.2
CCC(=C(c1ccccc1)c1ccc(OCCN(C)C)cc1)c1ccccc1.O=C(O)CC(O)(CC(=O)O)C(=O)O [Tamoxifen Citrate] | 99.9
CCCCc1oc2ccc(NS(C)(=O)=O)cc2c1C(=O)c1ccc(OCCCN(CCCC)CCCC)cc1.Cl [Dronedarone HCl] | 76.2
CC(C)CC(NC(=O)CNC(=O)c1cc(Cl)ccc1Cl)B(O)O (stereo unspecified) | 23.1
COC(=O)C1=C(C)NC(C)=C(C(=O)OCCN(C)Cc2ccccc2)C1c1cccc([N+](=O)[O-])c1.Cl (stereo unspecified) [Nicardipine HCl] | 100
CCOc1cc2ncc(C#N)c(Nc3ccc(F)c(Cl)c3)c2cc1NC(=O)C=CCN(C)C [Pelitinib (EKB-569)] | 46.1
CCOC(=O)c1c(CSc2ccccc2)n(C)c2cc(Br)c(O)c(CN(C)C)c12.Cl [Arbidol HCl] | 92.6
CN(C)CCOc1ccc(C(=C(CCCl)c2ccccc2)c2ccccc2)cc1.O=C(O)CC(O)(CC(=O)O)C(=O)O [Toremifene Citrate] | 102
CN(C)c1ccc(O)c2c1CC1CC3C(N(C)C)C(=O)C(C(N)=O)=C(O)C3(O)C(=O)C1=C2O.Cl (stereo unspecified) [Minocycline HCl] | 102
CC(Oc1cc(-c2cnn(C3CCNCC3)c2)cnc1N)c1c(Cl)ccc(F)c1Cl [(R)-Crizotinib] | 95.7
CC(C)(C)NC(=O)C1CC2CCCCC2CN1CC(O)C(Cc1ccccc1)NC(=O)C(CC(N)=O)NC(=O)c1ccc2ccccc2n1.CS(=O)(=O)O (stereo unspecified) [Saquinavir mesylate] | 99.4
O=C1C=CC=CC1=C1NC(=C2C=CC=CC2=O)N(c2ccc(C(=O)O)cc2)N1 [Deferasirox] | 98.2
Cl.OC(c1cc(C(F)(F)F)nc2c(C(F)(F)F)cccc12)C1CCCCN1 (stereo unspecified) [Mefloquine hydrochloride] | 74
